In assay [1] the test system is Wnt5a (protein binding on small-molecule microarray). Nature of the assay: Wnt5a binders on small-molecule microarray, primary screen, biophysical, 635/667 nm fluorescence (AID 1142).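 Note: fluorescence read at 667 nm with signal to noise per printed feature.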 To be noted: 635 nm fluorescence, higher = more signal.
Assay [2] in a line: cell viability in Huh7 cells, primary screen, cytotoxicity control for HCV replication inhibitor project, CellTiter-Glo luminescence, basal, 48 h (AID 1143).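 Note: Huh7 hepatoma cells carrying a hepatitis C replication reporter with no stimulus; test concentration not given here.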 To be noted: Huh7 HCV replicon, higher = more signal, called active from +8 up or from −8 down. (Cellular ATP, detected with luciferase, serves as a proxy for viable cell number.)
Assay [3] in a line: P. aeruginosa biofilm formation inhibitors, primary screen, PAO1 strain, BacTiter-Glo luminescence, LB-PBS (AID 1144). To be noted: 12 h, higher = more signal.
Assay [4] is described as follows: CREB reporter modulators without forskolin, primary screen, cell-based, PC12, CRE-LacZ reporter, unstimulated (AID 1145). To be noted: no forskolin, luminescence, 4.5 h, higher = more signal, called active from +8 up or from −8 down.
Assay [5] in a line: CREB reporter modulators under forskolin, primary screen, cell-based, PC12, CRE-LacZ reporter, forskolin-stimulated (AID 1146).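 Note: PC12 cells with 6xCRE LacZ reporter stimulated by forskolin 10 µM; beta-galactosidase reporter signal reflecting CREB driven transcription.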 The following applies: luminescence, 4.5 h, higher = more signal, called active from +8 up or from −8 down.
Assay [6] concerns the target Streptavidin (Streptomyces avidinii) (UniProt P22629). Nature of the assay: streptavidin binders on small-molecule microarray, primary screen, artefact control for SMM compound annotation, biophysical, 635/667 nm fluorescence (AID 1147).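 Note: signal reflects streptavidin binding to arrayed compounds as a control protein.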 The following applies: streptavidin binding, higher = more signal.
A short description of assay [7]: small-molecule binders of probe aInhba, primary screen, biochemical, small-molecule microarray, 635/667 nm fluorescence (AID 1148).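 Note: score merges 667nm spot fluorescence with signal-to-noise for antibody binding to printed compounds.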 The following applies: higher = more signal.
In assay [8] the target is Torsin-1A (Homo sapiens) (UniProt O14656). Nature of the assay: torsin A binders from cell lysate, primary screen, small-molecule microarray, wild-type, 635/667 nm (AID 1149). The following applies: COS7 hTOR1A-WT lysate, 635 nm fluorescence, higher = more signal.
Torsin-1A (Homo sapiens), sequence (O14656 whole entry, looked up): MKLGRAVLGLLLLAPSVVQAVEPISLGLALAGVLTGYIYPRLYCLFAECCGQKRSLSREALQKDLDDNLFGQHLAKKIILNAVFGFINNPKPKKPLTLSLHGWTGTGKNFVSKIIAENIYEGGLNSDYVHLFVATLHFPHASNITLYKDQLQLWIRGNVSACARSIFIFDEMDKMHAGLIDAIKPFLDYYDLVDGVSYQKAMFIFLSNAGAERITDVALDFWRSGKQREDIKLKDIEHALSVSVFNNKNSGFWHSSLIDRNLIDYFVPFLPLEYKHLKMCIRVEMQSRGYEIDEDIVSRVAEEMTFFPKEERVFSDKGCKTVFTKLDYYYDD
Assay [9] shares this target. Nature of the assay: small-molecule binders of mutant TOR1A in lysate, primary screen, cell lysate, small-molecule microarray, COS7 lysate, 635/667 nm fluorescence (AID 1150).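 Note: score pools 667 nm emission and signal to noise measuring lysate protein binding.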 The following applies: COS7 hTOR1A mutant lysate, 635 nm fluorescence, higher = more signal.
The subject of assay [10] is Sonic hedgehog protein (Shh). Nature of the assay: small-molecule binders of Shh protein, primary screen, biochemical, small-molecule microarray, 635/667 nm fluorescence (AID 1151).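 Note: Shh protein binding to compounds spotted on small-molecule microarray slides; score combines spot fluorescence intensity with signal-to-noise across triplicate slides.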 The following applies: small-molecule microarray binding, 635 nm fluorescence; higher = more signal.
Assay [11] can be described thus: E. coli DRC41 culture turbidity changes, primary screen, E. coli filamentation inducer project, strain DRC41, OD650, 48 h (AID 1152).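 Note: E. coli MC1000 strain DRC41 lacking acrAB efflux pump and sulA.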 The following applies: E. coli DRC41 (acrAB sulA), higher = more signal, called active from +8 up or from −8 down.
A short description of assay [12]: small-molecule binders of probe aLefty1, primary screen, biochemical, small-molecule microarray, 635/667 nm fluorescence (AID 1153).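 Note: score merges spot fluorescence with signal-to-noise ratio from the scanned slide images.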 To be noted: higher = more signal.
A short description of assay [13]: PSAC antagonists in infected red cells, primary screen, cell-based, P. falciparum Indochina, OD700, 1 h (AID 1154). The following applies: P. falciparum Indochina infected RBC osmotic lysis, higher = more signal, called active from +8 up or from −8 down.
Assay [14] can be described thus: PSAC antagonists in infected red cells, primary screen, cell-based, P. falciparum Indochina, OD700, 2 h (AID 1155).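 Note: lysis reports solute entry through the parasite surface anion channel PSAC; channel blockers reduce lysis of infected cells.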 To be noted: P. falciparum Indochina infected erythrocytes, osmotic lysis OD700; higher = more signal, called active from +8 up or from −8 down.
Assay [15] can be described thus: osmotic lysis modulators in infected erythrocytes, primary screen, PSAC antagonist project, cell-based, P. falciparum Indochina, OD700, 3 h (AID 1156). The following applies: higher = more signal, called active from +8 up or from −8 down.
A short description of assay [16]: PSAC antagonists in infected red cells, primary screen, cell-based, P. falciparum Indochina, OD700, 18 h (AID 1157). To be noted: P. falciparum Indochina infected erythrocytes, osmotic lysis OD700, 18 h; higher = more signal, called active from +8 up or from −8 down.
Assay [17] in a line: modulators of S6 phosphorylation in cells, primary screen, cell-based, A549, cytoblot, luminescence, serum-stimulated (AID 1158).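 Note: serum-stimulated A549 lung adenocarcinoma cells; signal is phosphorylated S6 detected by cytoblot immunostaining with HRP secondary.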 To be noted: A549 phospho-S6 cytoblot, 5 h, higher = more signal.
For assay [18], the target named is NADPH oxidase 2 (Homo sapiens) (UniProt P04839). Nature of the assay: NOX2-dependent H2O2 signal modulators, primary screen, NOX inhibitor project, cell-based, HEK293-NOX2, PMA-stimulated, Amplex Red fluorescence (AID 1159). Note: test concentration not given here. To be noted: 45 min, higher = more signal, called active from +8 up or from −8 down.
NADPH oxidase 2 (Homo sapiens), sequence (P04839 whole entry, looked up): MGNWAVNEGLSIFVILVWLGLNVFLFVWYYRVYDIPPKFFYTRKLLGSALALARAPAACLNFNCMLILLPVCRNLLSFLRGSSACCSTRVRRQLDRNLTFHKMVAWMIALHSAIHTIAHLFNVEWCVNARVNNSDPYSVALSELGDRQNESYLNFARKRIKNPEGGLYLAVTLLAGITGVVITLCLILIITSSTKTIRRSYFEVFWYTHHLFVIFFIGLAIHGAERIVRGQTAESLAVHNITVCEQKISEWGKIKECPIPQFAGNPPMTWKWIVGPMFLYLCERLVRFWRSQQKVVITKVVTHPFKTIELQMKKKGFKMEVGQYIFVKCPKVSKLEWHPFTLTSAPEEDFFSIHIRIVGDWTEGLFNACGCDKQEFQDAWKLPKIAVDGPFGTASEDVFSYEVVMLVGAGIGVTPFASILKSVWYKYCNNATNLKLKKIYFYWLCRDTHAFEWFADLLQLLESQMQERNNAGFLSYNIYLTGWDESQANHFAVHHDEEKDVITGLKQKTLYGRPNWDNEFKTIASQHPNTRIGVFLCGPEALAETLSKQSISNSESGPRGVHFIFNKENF
For assay [19], the target named is NADPH oxidase 4 (Homo sapiens) (UniProt Q9NPH5). As to the kind of experiment: NOX4-dependent H2O2 signal modulators, primary screen, NOX inhibitor project, cell-based, HEK293-NOX4, tetracycline-induced, Amplex Red fluorescence (AID 1160). To be noted: 45 min, higher = more signal, called active from +8 up or from −8 down.
NADPH oxidase 4 (Homo sapiens), sequence (Q9NPH5 whole entry, looked up): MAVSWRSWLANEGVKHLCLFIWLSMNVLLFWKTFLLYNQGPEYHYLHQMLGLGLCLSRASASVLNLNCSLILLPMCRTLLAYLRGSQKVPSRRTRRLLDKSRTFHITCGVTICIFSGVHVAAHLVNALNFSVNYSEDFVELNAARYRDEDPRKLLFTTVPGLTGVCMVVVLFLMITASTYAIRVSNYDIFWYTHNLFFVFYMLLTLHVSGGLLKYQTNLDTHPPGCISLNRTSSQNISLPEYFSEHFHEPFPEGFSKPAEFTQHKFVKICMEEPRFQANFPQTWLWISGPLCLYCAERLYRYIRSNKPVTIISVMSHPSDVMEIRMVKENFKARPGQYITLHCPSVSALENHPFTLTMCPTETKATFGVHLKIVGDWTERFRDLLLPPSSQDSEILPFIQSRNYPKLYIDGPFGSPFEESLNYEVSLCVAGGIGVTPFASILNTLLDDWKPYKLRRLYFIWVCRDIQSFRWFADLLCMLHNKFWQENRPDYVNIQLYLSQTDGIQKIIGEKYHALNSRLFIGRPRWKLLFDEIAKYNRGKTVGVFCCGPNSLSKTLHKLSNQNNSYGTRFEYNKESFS
Assay [20] deals with NADPH oxidase 5 (Homo sapiens) (UniProt Q96PH1). As to the kind of experiment: NOX5-dependent H2O2 signal modulators, primary screen, NOX inhibitor project, cell-based, HEK293-NOX5, Amplex Red fluorescence (AID 1161). The following applies: HEK293-NOX5, ionomycin, 45 min, higher = more signal.
NADPH oxidase 5 (Homo sapiens), sequence (Q96PH1 whole entry, looked up): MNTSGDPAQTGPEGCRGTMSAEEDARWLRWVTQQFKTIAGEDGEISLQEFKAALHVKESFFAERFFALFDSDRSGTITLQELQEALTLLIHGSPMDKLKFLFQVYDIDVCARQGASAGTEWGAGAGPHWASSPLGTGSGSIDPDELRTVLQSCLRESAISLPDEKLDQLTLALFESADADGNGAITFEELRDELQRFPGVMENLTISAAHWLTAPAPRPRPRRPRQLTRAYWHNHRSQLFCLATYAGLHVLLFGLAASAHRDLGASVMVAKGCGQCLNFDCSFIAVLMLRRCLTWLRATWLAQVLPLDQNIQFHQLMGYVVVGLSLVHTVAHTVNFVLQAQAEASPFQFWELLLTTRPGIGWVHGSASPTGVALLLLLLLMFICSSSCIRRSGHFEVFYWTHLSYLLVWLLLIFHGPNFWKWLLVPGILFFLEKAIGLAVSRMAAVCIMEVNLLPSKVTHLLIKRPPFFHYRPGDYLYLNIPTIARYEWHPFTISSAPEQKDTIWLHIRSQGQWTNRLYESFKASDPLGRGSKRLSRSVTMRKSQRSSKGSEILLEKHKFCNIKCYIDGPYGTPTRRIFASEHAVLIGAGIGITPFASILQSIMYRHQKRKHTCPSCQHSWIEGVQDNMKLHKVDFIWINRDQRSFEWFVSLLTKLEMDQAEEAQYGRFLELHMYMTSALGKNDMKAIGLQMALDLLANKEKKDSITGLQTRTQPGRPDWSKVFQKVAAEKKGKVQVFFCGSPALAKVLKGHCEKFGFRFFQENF

Each structure is given as a SMILES string. Calls of active or inactive are those of the source. Unless noted, the rule behind the calls is not given here.

Streptavidin (Streptomyces avidinii), sequence (P22629 whole entry, looked up): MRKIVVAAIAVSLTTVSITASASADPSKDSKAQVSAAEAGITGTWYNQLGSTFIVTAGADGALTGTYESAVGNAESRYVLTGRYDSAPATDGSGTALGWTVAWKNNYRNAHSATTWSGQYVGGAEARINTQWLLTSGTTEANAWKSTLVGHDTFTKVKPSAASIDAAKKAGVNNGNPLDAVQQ

For the compound `COC(=O)c1c2oc(c1C(=O)OC)C(=O)N[C@H](Cc1ccccc1)Cn1cc(nn1)C1(CCCCC1)NC(=O)N[C@H](CO)CC2`, the composite z-score in assay [1] is 0.075; in assay [6], -0.626; in [7], 0.161; in the assay with Torsin-1A (Homo sapiens) [8], 0.3; with Torsin-1A (Homo sapiens) [9], 0.29; in assay [10], 1.52. The compound also registered a composite z-score in [12] of -0.104. The z-score in [2] was 0.0261 (inactive); in assay [3], -0.72 (inactive); in assay [4] it was 8.64 (active); in assay [5] it was 0.334 (inactive); in [11], 2.53 (inactive); in assay [13], 0.96 (inactive). Also, the z-score in [14] is 0.166 (inactive); in [15], 0.789 (inactive); in assay [16], 0.286 (inactive); in assay [17] it was 0.274; in [18] it was -0.0295 (inactive); in assay [19], 1.77 (inactive). In addition, the z-score in assay [20] stood at 0.431.
`CCCC1(C(=O)OC)C=C2C(=C(C(C)C)C(=O)C2C)CN1` (stereo not given): the composite z-score is -0.0597 in assay [1]; -0.481 in assay [6]; -0.0791 in assay [7]; -0.814 in the assay with Torsin-1A (Homo sapiens) [8]; 0.29 with Torsin-1A (Homo sapiens) [9]; -0.182 in assay [10]. Besides, the composite z-score in assay [12] came to 0.062. Moreover, the z-score in [2] is -0.349 (inactive); in [3], 0.2 (inactive); in assay [4], 0.786 (inactive); in assay [5], -0.645 (inactive); in [11] it was -2.12 (inactive); in assay [13], 2.85 (inactive). The z-score in assay [14] is 0.364 (inactive); in [15], 0.454 (inactive); in assay [16] it was 0.57 (inactive); in assay [17] it was -0.598; in assay [18] it was 0.216 (inactive); in [19] it was -1.15 (inactive). Further, the z-score in assay [20] was -3.15.
On to `CO[C@H]1O[C@H](CO)[C@@H](OC(=O)Nc2ccccc2)[C@@H]2OC(=O)[C@@H](Cc3ccccc3)C/C=C/C[C@H](Cc3ccccc3)C(=O)O[C@@H]12`, for which the composite z-score in assay [1] was 0.129; in [6] it was -0.304; in assay [7] it was -0.0719; with Torsin-1A (Homo sapiens) [8], 0.433; with Torsin-1A (Homo sapiens) [9], 1.93; in assay [10], 0.591. The same compound gave a composite z-score in assay [12] of -0.093. The z-score in assay [2] is -0.0611 (inactive); in assay [3], -0.213 (inactive); in assay [4], -0.403 (inactive); in assay [5], -0.656 (inactive); in assay [11] it was 0.364 (inactive); in assay [13] it was 0.131 (inactive). Further, the z-score was 0.162 (inactive) in assay [14]; 0.288 (inactive) in assay [15]; 0.0794 (inactive) in assay [16]; -0.0813 in assay [17]; -2.79 (inactive) in [18]; -0.266 (inactive) in assay [19]. In assay [20], this compound had a z-score of -1.3.
In the case of `COC(=O)[C@@]1(Cc2ccccc2)[C@H]2c3cc(C(=O)N(C)C)n(CCF)c3C[C@H]2CN1C(=O)c1ccccc1`, the composite z-score in [1] was 0.633; in [6], 1.74; in [7], 0.333; with Torsin-1A (Homo sapiens) [8] it was -0.0224; with Torsin-1A (Homo sapiens) [9], 1.16; in assay [10], -0.187. Also, the composite z-score in assay [12] was 0.873. Besides, the z-score in assay [2] was -0.717 (inactive); in [3], -0.247 (inactive); in [4], 0.387 (inactive); in assay [5] it was 0.218 (inactive); in assay [11], -0.81 (inactive); in assay [13] it was 1.54 (inactive). The z-score was 0.322 (inactive) in assay [14]; 0.484 (inactive) in assay [15]; 0.544 (inactive) in [16]; -0.546 in assay [17]; 0.148 (inactive) in [18]; -1.73 (inactive) in assay [19]. Further, in assay [20], the z-score is -1.89.
Turning to `CN1C(=O)C2C=CC(C(O)c3ccc([N+](=O)[O-])cc3)N(Nc3ccccc3)C2C1=O` (stereo not given), the composite z-score was 0.288 in [1]; 1.65 in assay [6]; 0.179 in [7]; 0.0754 with Torsin-1A (Homo sapiens) [8]; 0.317 with Torsin-1A (Homo sapiens) [9]; -0.0538 in [10]. Further, in assay [12], the composite z-score came to 0.658. Further, the z-score was 0.349 (inactive) in assay [2]; -0.898 (inactive) in [3]; 0.0535 (inactive) in assay [4]; -0.323 (inactive) in assay [5]; -1.93 (inactive) in assay [11]; 1.98 (inactive) in [13]. Further, the z-score in assay [14] was 1.36 (inactive); in assay [15], 2.88 (inactive); in [16] it was 1.44 (inactive); in assay [17] it was -1.06; in assay [18], -1.45 (inactive); in assay [19], -5.03 (inactive). The compound further returned a z-score in assay [20] of -3.26.
As for `CCCCCCCCCCC(O)C1C=CC2C(=O)N(C)C(=O)C2N1Nc1ccccc1` (stereo not given), the composite z-score in [1] is -0.56; in [6], -0.925; in [7], -0.474; in the assay with Torsin-1A (Homo sapiens) [8] it was -0.0378; with Torsin-1A (Homo sapiens) [9], 0.213; in assay [10], -1.5. In assay [12], this compound came in with a composite z-score of -0.206. Further, the z-score was -0.776 (inactive) in assay [2]; 0.178 (inactive) in assay [3]; 0.819 (inactive) in assay [4]; 0.848 (inactive) in assay [5]; -2.27 (inactive) in [11]; 8.71 (active) in assay [13]. For the same compound, the z-score in assay [14] was 3.03 (inactive); in assay [15], 0.156 (inactive); in [16], 2.84 (inactive); in assay [17], -1.28; in assay [18], -0.433 (inactive); in assay [19], -4.22 (inactive). This compound also came in with a z-score in [20] of -1.7.
With `COC(=O)[C@@]1(Cc2ccc(OC)cc2)[C@H]2c3cc(C(=O)N(C)C)n(Cc4c(CO)[nH]cc(C)c4=O)c3C[C@H]2CN1C(=O)c1ccccc1`, the composite z-score in [1] is -0.172; in [6], 0.27; in [7], 0.0219; with Torsin-1A (Homo sapiens) [8] it was 0.351; with Torsin-1A (Homo sapiens) [9], 0.461; in assay [10] it was -0.532. Also, the composite z-score in assay [12] came out at 0.318. Moreover, the z-score in assay [2] is -0.0137 (inactive); in assay [3] it was -0.357 (inactive); in [4] it was 1.15 (inactive); in assay [5] it was 2.29 (inactive); in assay [11], -2.08 (inactive); in [13], 2.77 (inactive). The z-score in [14] was 0.814 (inactive); in assay [15], 0.072 (inactive); in [16], 0.643 (inactive); in assay [17] it was -0.507; in [18], -0.0394 (inactive); in assay [19] it was -0.719 (inactive). In assay [20], the z-score is -0.777.
As to `N#Cc1ccc(NN2C(C(O)c3ccc(B(O)O)cc3)C=CC3CN(c4ccccc4)C(=O)C32)cc1` (stereo not given), the composite z-score is -0.465 in [1]; 0.287 in [6]; -0.128 in [7]; -0.0754 with Torsin-1A (Homo sapiens) [8]; 0.103 with Torsin-1A (Homo sapiens) [9]; -0.944 in assay [10]. This compound also displayed a composite z-score in assay [12] of 0.521. The z-score in [2] is -0.0138 (inactive); in assay [3], -0.454 (inactive); in assay [4] it was -0.898 (inactive); in [5], -0.758 (inactive); in assay [11], 1.18 (inactive); in [13], 24.4 (active). Moreover, the z-score is 10.6 (active) in assay [14]; 3.76 (inactive) in assay [15]; 2.54 (inactive) in assay [16]; -0.882 in [17]; -2.63 (inactive) in assay [18]; -6.25 (inactive) in [19]. In assay [20], this compound gave a z-score of -4.31.

(Values after PubChem BioAssay.)
